Measurements: PubChem BioAssay (NCI)
This is part of a sample that, as a whole, favours compounds with a hit. Of some 83,000 tested, about 20% had one in any assay.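 Values shown are percent growth following 48 h exposure of cells in 96-well plates to a single concentration of compound; below 10 was considered active.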 Values without a mark were called inactive. Calls of active or inactive are those of the source.

system: HL-60(TB) leukemia; test: NCI-60 one-dose screen, 48 h (100 = growth as untreated, 0 = no growth, -100 = all killed); settings: 10 µM unless noted

| Compound | growth |
| --- | --- |
| O=C(Nn1cnc2ccccc21)N1CCCC1 | 87.1% |
| C#CCSc1nnnn1-c1ccc(Br)c(C)c1 | 88.4% |
| Cc1cc(Nc2ccc(Cl)cc2)nc(NCCCNc2ccnc3cc(Cl)ccc23)n1 | -76.8% (active) |
| c1cc[n+](Cc2c3ccccc3cc3c2ccc2ccccc23)cc1 | 36% |
| COc1ccc(CCNC=O)cc1OC | 96.9% |
| O=Nc1ccc(NC(=O)Nc2ccc([N+](=O)[O-])cc2)cc1 | 89.8% |
| CC(=O)c1c(C)[nH]c(-c2nc3ccc(N4CCN(C)CC4)cc3[nH]2)c1-c1ccc(N(C)C)cc1 | -17.3% (active) |
| C=CC[n+]1c(/C=C2\Sc3ccccc3N2C)sc(-c2ccccc2)c1-c1ccccc1 | -25.5% (active) |
| c1coc(CNc2ccnc(Nc3ccc(OCCN4CCCCC4)cc3)n2)c1 | 74.6% |
| CCN(CC)c1ccc(/C=C/C=C2\NC(=O)NC2=O)cc1 | 50.8% |
| C[C@H]1[C@H](C)CC[C@]2(C(=O)NCC#CCN3CCN(C)CC3)CC[C@]3(C)C(=CC[C@@H]4[C@@]5(C)Cc6c([nH]c7ccccc67)C(C)(C)[C@@H]5CC[C@]43C)[C@H]12 | 63.9% |
| CCOC(=O)c1c(C)oc2ncnc(Nc3ccc(NC(=O)Nc4ccc(CC)cc4)cc3)c12 | 103% |
| COc1c(O)cc2oc3cc(O[C@@H]4OC(C)[C@@H](O)[C@H](O)C4O)c(CC=C(C)C)c(O)c3c(=O)c2c1CC=C(C)C (stereo not given in full) | 90.4% |
| Cn1c(/C=C/[N+](=O)[O-])cc2ccccc21 | 53.4% |
| Cc1ccc2[nH]c3nc4cccnc4c(C)c3c2c1 | 83.5% |
| COC(=O)c1cc2c(/C=C3/NC(=S)NC3=O)coc2n1C | 100% |
| O=c1c2cc(F)ccc2sc2c(NCCCNCCO)nc3ccc(F)cc3c12 | 54.6% |
| O=C(c1cccc(N2CCOCC2)n1)c1c[nH]c2ccccc12 | 98.9% |
| CCOC(=O)Nc1cc2c(c(N)n1)N=C(c1ccccc1)CO2 | -0.963% (active) |
| O=C(N=Nc1c(Cl)c(O)c2ccccc2c1O)C(=O)Nc1cccc(C(F)(F)F)c1 | 6.33% (active) |
| N#Cc1cc(-c2ccnc(Nc3ccc(NC(=O)CCl)cc3)n2)ccc1N1CCCC1 | -49.2% (active) |
| CCN(CC)CC(O)CNc1c2ccc(Cl)cc2nc2ccc(OC)cc12 (stereo not given) | -0.864% (active) |
| C=C[C@@H]1C[C@H](O)Cc2c(C)cc(C)cc2N1 | -16.4% (active) |
| Cc1cc(-c2ccccc2)cc(C)n1 | 104% |
| c1ccc(-c2ccc(-c3ccccc3)[nH]2)cc1 | 91.2% |
